From PubChem
Sampled rows, rich in hits. Any-hit rate of the full collection: about 5.9%.
Rtt109 Vps75 = C. albicans Rtt109 histone acetyltransferase inhibition; Q5AAJ8; inhibition, % at 34.9 µM; purified Rtt109/Vps75, ThioGlo CoA-SH fluorescence, 4 h; 330,000 tested, 0.16% active;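 active = inhibition of at least 50% in every replicate; inconclusive = best replicate reaches 50% inhibition but some replicates fall short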
rCAG RNA binder = r(CAG) repeat RNA binding | TO-PRO-1 dye displacement fluorescence | inhibition, % at 3 µM | 370,000 tested, 1.3% active | AID 651821;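 active = inhibition above the plate cutoff, the mean of all test compounds on that plate plus 3 SD, cut at about 35% in these data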;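 also: higher means more dye released from RNA so lower well fluorescence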
ABHD5-PLIN5 inh = inhibitors of human ABHD5-perilipin-5 interaction | Split G. princeps luciferase complementation, luminescence, 4 h | Q00G26+Q8WTS1 | AID 602281 | inhibition, % at 4 µM | 360,000 tested, 0.78% active;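 active = inhibition above the mean inhibition across every tested compound plus 3 SD, cut at about 22% in these data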
ALR inh = human ALR oxidase inhibition via reduced H2O2. P55789. purified ALR, DTT oxidation, H2O2 HRP-luminol luminescence. 290,000 tested, 3.8% active. inhibition, % (test concentration not listed);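 active = mean replicate inhibition above about 79%, with every replicate also reaching it, limit read from the data; inconclusive = only one of the two criteria met; inactive = mean below limit and not every replicate reaching it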
LANA-H2B inh = blocks KSHV LANA binding to histone H2A/H2B | cell-free LANA-H2A/H2B peptide, fluorescence polarization | inhibition, % (concentration not given with the values) | 320,000 tested, 0.6% active; in the data active = inhibition mostly above about 10%, no sharp cut-off; inactive = mostly below about 6.7%
PRMT1 FP inh = blocks human protein arginine methyltransferase 1; inhibition, % at 2.79 µM; AID 652257; recombinant PRMT1, activity-based probe fluorescence polarization; Q99873; 370,000 tested, 1.3% active;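 active = inhibition above about 21% made by adding two undisclosed values, limit read from the data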
rCAG binder conf = r(CAG) RNA repeat binding, confirmation; shares compounds with rCAG RNA binder; TO-PRO-1 dye displacement fluorescence; inhibition, % at 3 µM; 4,300 tested, 70% active; AID 652065;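 active = inhibition above a per-plate cutoff, the mean inhibition of sample wells plus 3 SD, cut at about 35% in these data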;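 also: loss of TO-PRO-1 fluorescence as compound displaces dye from 1x1 AA loop RNA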
DNA CAG counter = disrupts DNA CAG TO-PRO-1 complex, flagging rCAG hits. shares compounds with rCAG RNA binder. d(CAG) DNA oligo TO-PRO-1 dye displacement, fluorescence. inhibition, % at 3 µM. 4,300 tested, 94% active. AID 652068;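 active = inhibition above its plate's cutoff, the mean test-well inhibition plus 3 SD, cut at about 4.8% in these data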;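 also: hits displace the dye from DNA and so lower well fluorescence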
Numbers stand for hits; i = inactive; ? = inconclusive; nt = no result given.

SMILES	Rtt109 Vps75	rCAG RNA binder	ABHD5-PLIN5 inh	ALR inh	LANA-H2B inh	PRMT1 FP inh	rCAG binder conf	DNA CAG counter
S=C(NCCCNC(=S)Nc1ccccc1)Nc1ccccc1	i	i	i	i	i	i	nt	nt
O=S(=O)(Nc1nccs1)c1ccc(Nc2nnc(-c3ccccc3)c3ccccc23)cc1	i	54	i	i	i	i	65	27
O=c1[nH]c2ccccc2nc1C(F)(F)F	i	i	i	nt	i	i	nt	nt
COc1cc2c(cc1NC(=O)c1ccccc1-c1ccccc1C(=O)O)-c1ccccc1C2	nt	66	i	nt	nt	i	60	20
Cc1ccc(NC(=O)c2ccc(NCCN)c([N+](=O)[O-])c2)cc1Cl	i	38.1	i	i	i	i	i	i
COc1ccc(-c2cc(-c3ccccc3)no2)cc1	i	i	i	i	i	i	nt	nt
CCOC(=O)c1[nH]c2ccc(C)cc2c1N	i	i	i	i	i	i	nt	nt
Cc1ccc(C)c(C(O)c2ncc(-c3ccc(C(F)(F)F)cc3)[nH]2)c1 (stereo not drawn)	nt	i	i	nt	nt	i	nt	nt
O=C(NNC(=S)Nc1ccc(Cl)cc1Cl)c1ccc(N2CCOCC2)c([N+](=O)[O-])c1	i	95.1	i	i	i	i	87.3	62.9
O=c1cc(-c2ccccc2)[nH]n1-c1nc2ccccc2[nH]1	i	65	i	i	i	i	i	9.1
Cc1nnc(NC(=O)CSc2nnc(CC(=O)Nc3ccccc3F)n2C)s1	i	i	i	i	i	i	nt	nt
O=C(NCCc1c[nH]c2ccccc12)OCc1cn(Cc2ccccc2F)nn1	nt	i	nt	nt	nt	i	nt	nt
Cc1c(O)c(CN2CCCCC2)cc2c1oc(=O)c1ccccc12	i	i	i	i	i	i	nt	nt
Cc1cc(C)c(S(=O)(=O)/N=C2\C=C(Nc3ccc(C(=O)O)cc3)C(=O)c3ccccc32)c(C)c1	i	85	i	nt	i	i	81	50
CCN(CC)c1ccc(S(=O)(=O)Nc2cc(Cl)ccc2Cl)cc1NC(=S)NC(=O)C1CCCC1	i	65	i	i	i	i	71	35
Cc1nnsc1C(=O)N1CCCC(Nc2ccc(C(C)C)cc2)C1 (stereo not drawn)	i	i	i	i	i	i	nt	nt
COc1ccc(Cc2nnc(SCC(=O)Nc3cc(Cl)ccc3OC)[nH]c2=O)cc1	i	50.8	i	i	i	i	50.1	16.2
NS(=O)(=O)c1cc(C(=O)NC2CCSc3ccccc32)ccc1Cl (stereo not drawn)	i	80	i	i	i	i	81	49
COc1ccc(-c2cc3ccc(OCC(C)=O)cc3oc2=O)cc1OC	i	i	i	i	i	i	nt	nt
COc1ccc(Br)cc1/C=C(\C(=O)O)c1ccc(S(=O)(=O)N2CCCCC2)s1	i	69.5	i	nt	i	i	74.2	36.6
CC1=C(C(=O)N2CCCCCC2)CC(CC(=O)NCCN2CCOCC2)C(=O)N1CCCN1CCCC1=O (stereo not drawn)	nt	i	i	nt	nt	i	nt	nt
O=C(CSc1nc(O)cc(=O)[nH]1)Nc1ccc2c(c1)CCC2	i	49	i	99	i	i	i	6.0
CCOC(=O)N1CCN(C(=O)c2cc(-c3ccc(OCC)cc3)nc3ccccc23)CC1	i	i	i	i	i	i	nt	nt
COCCSc1nc2c(c(=O)[nH]c(=O)n2C)n1CCCc1ccccc1	i	i	i	i	i	i	nt	nt
O=C(COc1ccccc1/C=C1\SC(=O)NC1=O)Nc1ccc(F)cc1	i	52	i	i	i	i	45	16
SMILES	Rtt109 Vps75	rCAG RNA binder	ABHD5-PLIN5 inh	ALR inh	LANA-H2B inh	PRMT1 FP inh	rCAG binder conf	DNA CAG counter
O=C(CSc1nc2[nH]c(=O)cc(O)c2s1)Nc1ccc(Cl)c(C(F)(F)F)c1	i	40.7	i	99.1	nt	i	i	10.8
O=c1cc(C(F)(F)F)nc(SCc2cccc3ccccc23)[nH]1	i	69	i	i	i	i	40	10
O=C(NCCOc1ccc(F)cc1)C1CCC(=O)N(Cc2ccc(Cl)cc2)C1 (stereo not drawn)	nt	i	i	nt	nt	i	nt	nt
O=C(Nc1cccc(C(F)(F)F)c1)c1cccc(NS(=O)(=O)c2ccc(O)c(C(=O)O)c2)c1	i	79	i	i	i	i	62	24
CC(C)[C@H](N)C(=O)N[C@H]1CCC2C3CC=C4C[C@@H](O)CC[C@]4(C)C3CC[C@@]21C (stereo partly drawn)	nt	i	i	nt	nt	i	nt	nt
Cc1cc(C)nc(Sc2ccc([N+](=O)[O-])cc2[N+](=O)[O-])n1	i	i	i	i	i	i	nt	nt
COCCN=c1scc(-c2ccco2)n1/N=C/c1ccc(O)c(O)c1O	?	47.9	i	99.2	i	40.4	59.9	29.8
CCCCCOC(=O)C1C(c2ccccc2)C(C(=O)O)C1c1ccccc1 (stereo not drawn)	i	35	i	nt	i	i	i	i
CC(C)c1ccc(CC(=O)N2CCC2(C)C(=O)NS(=O)(=O)c2cccc(OC(F)F)c2)cc1 (stereo not drawn)	nt	35	i	nt	nt	i	i	i
O=C(Nc1ccc(F)cc1)OC1CC2CC1[C@H]1CCCCN1C2 (stereo partly drawn)	nt	i	nt	nt	nt	i	nt	nt
O=C(CCc1ccccc1)N[C@H]1[C@H](OC(=O)c2ccc3ccccc3n2)CCC[C@@]12C(=O)N(Cc1ccccc1)c1ccccc12	nt	i	nt	nt	nt	i	nt	nt
C[C@@H](NS(=O)(=O)c1c(F)cccc1F)c1ccccc1	nt	i	nt	nt	nt	i	nt	nt
O=S(=O)(Nc1nc(-c2ccccc2)cs1)c1cc(Cl)ccc1Cl	i	80	i	90	i	i	73	38
O=C(Nc1ccccc1Cl)c1cc(C2CCCN(C(=O)c3cccs3)C2)on1 (stereo not drawn)	nt	i	i	nt	nt	i	nt	nt
COC(=O)[C@]12C[C@H](CC(=O)N3CCN(C(=O)c4ccco4)CC3)C(=O)N(Cc3ccccc3)C1=C[C@H](C(C)C)O[C@@H]2C1CC1	nt	i	nt	nt	nt	i	nt	nt
O=C1CCc2cc(S(=O)(=O)N3CCN(Cc4cccc5c4OCO5)CC3)ccc2N1	nt	i	nt	nt	nt	i	nt	nt
Cc1ccc(-c2csc(NC(=S)NC(=O)/C=C/c3ccco3)n2)cc1	i	38	i	i	i	i	i	11
CCCCN1C(=O)CC2CCOC21C (stereo not drawn)	nt	i	i	nt	nt	i	nt	nt
COc1ccc(-c2csc(NC(=O)CSc3nc4ccccc4c(=O)[nH]3)n2)cc1	i	38	i	nt	i	i	57	22
Fc1ccccc1-c1n[nH]c(=S)n1N=Cc1ccc(-c2ccccc2)cc1	nt	60	nt	nt	nt	i	48	14
Cc1ccc(S(=O)(=O)Oc2ccccc2/C=C2\SC(=O)NC2=O)cc1	i	42	i	i	i	i	i	7.4
O=C(CSc1nnc(SCc2cccc3ccccc23)s1)Nc1ccc(S(=O)(=O)Nc2nccs2)cc1	nt	79.9	nt	nt	nt	i	76.5	43.1
COc1ccc(-c2nn(-c3ccccc3)cc2C(=O)Nc2cccc(C(=O)O)c2)cc1[N+](=O)[O-]	i	71	i	i	i	i	61	24
COC(=O)c1scc(C#N)c1N/N=C(\C#N)S(=O)(=O)c1ccc(Cl)cc1	i	41	i	i	i	i	66	21
